Test results: PubChem BioAssay AID588397 (National Center for Advancing Translational Sciences (NCATS), 2011)
Hit rate of the full screen: of about 1,300 compounds, about 1,000 (77%) were called active. Another 7% or so got no clear call; they are omitted. The set was probably picked from earlier hits. The list shows a part of the results. Values without a mark were called inactive. Calls follow the shape of the dose curve; as a rule, active = well fitted inhibition curve with a large enough effect; inconclusive = small, poorly fitted or top-dose-only effect; inactive = no such curve, though single readings can be large or run the other way.

Assay: qHTS of small molecules that selectively kill Giardia lamblia: Hit Validation.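 Also: viability measured as ATP content by luminescence so killing lowers signal; trophozoites exposed to compounds for 48 h anaerobically at 37 °C; nearly all actives have a fitted effect of over 65% in size.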
Conditions: Giardia lamblia trophozoite viability, dose-response; series mostly up to 38.3 µM; activity change, negative = killing: at the top concentration
Method in brief: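 Killing of trophozoites was scored by loss of ATP luminescence after a 48 hrs anaerobic exposure to compounds at 37 deg C, using 100 cells per well.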
% is scaled to controls: 0 for no effect and ±100 for the full control effect; potency is read from the fitted curve at half-maximal effect.

SMILES | activity change, negative = killing [%] | Potency
CCOC(=O)C1=C(C)N=c2s/c(=C\c3ccc(O)c([N+](=O)[O-])c3)c(=O)n2C1c1ccccc1OC (stereo unspecified) |  | 2.05 µM (active)
NCCCn1c(C(=O)c2cc(Cl)c(N)c(Cl)c2)c2ccc(C(F)(F)F)cc2[n+]1[O-] |  | 1.45 µM (active)
N/C(=N\OC(=O)c1ccc(Cl)cc1[N+](=O)[O-])c1ccccn1 |  | 8.18 µM (active)
O=C1c2ccccc2C(=O)C1c1cc2ccccc2cn1 |  | 1.45 µM (active)
COc1ccc(CC(NC(C)=O)C(=O)NC2CCN(c3ncccc3[N+](=O)[O-])CC2)cc1 (stereo unspecified) |  | 2.05 µM (active)
Cc1ccc(CCN=c2c([N+](=O)[O-])nn(-c3ccccc3)n2O)cc1 |  | 7.29 µM (active)
O=[N+]([O-])c1ccc(-c2nc(C(Cl)Cl)c3ccccc3n2)cc1 |  | 1.3 µM (active)
COc1ccc(CN(C(=O)CSc2nnc(-c3ccc(OC)c(OC)c3)o2)c2ccc(F)cc2)cc1 |  | 3.65 µM (active)
CNN/C(N=Cc1ccc([N+](=O)[O-])s1)=N\S(=O)(=O)c1cc(C)c(Cl)cc1SCc1ccccc1 |  | 1.03 µM (active)
COc1cc2nc(CN(C)Cc3ccc(C(C)(C)C)cc3)[nH]c(=O)c2cc1OC |  | 5.16 µM (active)
COc1ccc(S(=O)(=O)N2CCOCC2)cc1NC(=O)COc1cccnc1[N+](=O)[O-] |  | 5.79 µM (active)
COc1ccc(CCNC(=O)C23CCC(C)(C(=O)C2=O)C3(C)C)cc1OC (stereo unspecified) | -8.09 | 
COc1ccc(-n2nc([N+](=O)[O-])c(=NCc3ccc4c(c3)OCO4)n2O)cc1 |  | 14.5 µM (active)
O=c1cc[nH]c2ccc([N+](=O)[O-])cc12 |  | 4.1 µM (active)
O=C1c2ccccc2C(=O)c2[nH]cnc21 |  | 2.59 µM (active)
COc1ccc(-n2c(C)cc(C(=O)COc3ccc(C)nc3[N+](=O)[O-])c2C)cc1 |  | 1.83 µM (active)
COc1ccc(OCC(=O)NNC(=O)C2CCN(c3ncnc4sc(C)c(C)c34)CC2)cc1 | -39.1 | 
CCN(CC)CCCNc1nc2ccccc2c2[nH]c3ccc(OC)cc3c12 |  | 0.183 µM (active)
N/C(=N/OC(=O)c1ccccc1Cl)c1ncc([N+](=O)[O-])s1 |  | 1.63 µM (active)
CCOC(=O)C1=C(C)N=c2s/c(=C/c3cccc([N+](=O)[O-])c3O)c(=O)n2C1c1ccccc1 (stereo unspecified) |  | 2.31 µM (active)
Cc1cc(C)cc(N=c2c([N+](=O)[O-])nn(-c3cccc(Cl)c3)n2O)c1 |  | 3.26 µM (active)
CCN(CC)S(=O)(=O)c1ccc(N2CCCC2)c(NC(=O)c2ccc([N+](=O)[O-])o2)c1 |  | 1.45 µM (active)
CCC(=O)N1CCN(c2ccc(NC(=O)c3ccc([N+](=O)[O-])o3)cc2)CC1 |  | 0.918 µM (active)

SMILES | activity change, negative = killing [%] | Potency
Cn1nc(-c2ccncc2)nc2c(=O)n(C)c(=O)nc1-2 |  | 1.16 µM (active)
NC(=S)NN=C1CCCCCCCC1 |  | 23.1 µM (active)
O=C(O)C1CCN(c2ccccc2[N+](=O)[O-])CC1 |  | 5.79 µM (active)
O=c1c([N+](=O)[O-])cccn1Cc1cccc(Br)c1 |  | 2.05 µM (active)
COc1cc(/C=C/C(=O)c2ccc3c(c2)OCCO3)cc(OC)c1OC |  | 7.29 µM (active)
COc1ccc(-n2nc([N+](=O)[O-])c(=NCCC3=CCCCC3)n2O)cc1 |  | 4.1 µM (active)
Cc1cc(C)cc(Oc2ccc(NC(=O)C3CC=CCC3C(=O)O)cc2)c1 (stereo unspecified) |  | 1.3 µM (active)
CC(NC(=O)Cn1cc(Br)c([N+](=O)[O-])n1)c1ccccc1 (stereo unspecified) |  | 0.516 µM (active)
CN(C)c1ccc2nsnc2c1[N+](=O)[O-] |  | 3.65 µM (active)
O=[N+]([O-])c1ccc(CSc2nnc(-c3cnccn3)o2)cc1 |  | 2.31 µM (active)
CC(=O)CSc1ccc(-c2nc3ccccc3[nH]2)cn1 |  | 1.45 µM (active)
Cc1ncc([N+](=O)[O-])n1CCOC(=O)c1cc(Cl)cc(Cl)c1N |  | 0.163 µM (active)
CC1CCN(c2ccc(-c3ccc(NC(=O)C(F)(F)F)cc3)nn2)CC1 |  | 1.83 µM (active)
O=C(CCC(=O)Nc1ccc(Cl)cc1Cl)N/N=C/c1ccc([N+](=O)[O-])o1 |  | 0.818 µM (active)
CN1CCN(c2ccc(NC(=O)c3ccc4c(c3)OCCO4)cc2Cl)CC1 |  | 5.16 µM (active)
N#C/C(=C(/O)c1ccc([N+](=O)[O-])s1)c1nc2ccccc2[nH]1 |  | 2.31 µM (active)
O=C(Cc1ccccc1)N/N=C/c1ccc([N+](=O)[O-])s1 |  | 1.83 µM (active)
CC(=O)OCON[N+]([O-])=NC(C)C |  | 0.918 µM (active)
COc1ccc(-n2nc([N+](=O)[O-])c(=NCCc3ccc(Cl)cc3)n2O)cc1 |  | 1.45 µM (active)
CN(C)S(=O)(=O)c1cccc(C(=O)NCCNC(=O)c2cccc(S(=O)(=O)N(C)C)c2)c1 | 15.2 | 
CC(NC(=O)COc1cccnc1[N+](=O)[O-])c1ccc(F)cc1 (stereo unspecified) |  | 5.79 µM (active)
Cc1ccc(NC(=O)CN2C(=O)S/C(=C/c3ccc(O)c([N+](=O)[O-])c3)C2=O)cc1C |  | 1.3 µM (active)
O=C(Nc1cccc(S(=O)(=O)N2CCCCC2)c1)c1ccc([N+](=O)[O-])o1 |  | 0.729 µM (active)

SMILES | activity change, negative = killing [%] | Potency
CN(C(=O)c1ccc(N2CCCCC2)c([N+](=O)[O-])c1)C1CCS(=O)(=O)C1 (stereo unspecified) |  | 4.1 µM (active)
COc1ccc(NC(=O)CCCn2nc(C)c3c(C)n(-c4ccccc4)nc3c2=O)cc1OC | 1.17 | 
CCN1C(=O)[C@H]2[C@H]3CN=C(SCc4ccccc4)N3[C@@](Cc3ccccc3)(C(=O)OC)[C@H]2C1=O | 13.6 | 
O=C(COc1cccnc1[N+](=O)[O-])Nc1cccc2ccccc12 |  | 4.6 µM (active)
COc1cc(-c2noc(C)c2C(=O)NCC[C@@H]2CCCN2C)cc(OC)c1OC | 10.1 | 
Cc1ccc(C(=O)c2c3ccc(C(F)(F)F)cc3[n+]([O-])n2CCCN)cc1 |  | 1.03 µM (active)
N/C(=N/OC(=O)c1ccc(Cl)cc1)c1ncc([N+](=O)[O-])s1 |  | 1.3 µM (active)
CC(NC(=O)COc1cccnc1[N+](=O)[O-])c1ccc(Cl)cc1 (stereo unspecified) |  | 5.16 µM (active)
Cc1ccc(Nc2cc(C)nc3c(C)ccc([N+](=O)[O-])c23)cc1 |  | 0.146 µM (active)
CC(=O)NC(Cc1ccccc1F)C(=O)NC1CCN(c2ncccc2[N+](=O)[O-])CC1 (stereo unspecified) |  | 2.31 µM (active)
Cc1cc(C(=O)N/N=C/c2ccc(O)c([N+](=O)[O-])c2)n[nH]1 |  | 6.5 µM (active)
Cc1oc2cc([N+](=O)[O-])c(O)c([N+](=O)[O-])c2c1C(=O)c1ccc(Br)cc1 |  | 2.31 µM (active)
C[C@]12c3[nH]c4ccc(Cl)cc4c3CCN1C(=O)[C@@H](CC(=O)NCCN1CCOCC1)C[C@@H]2C(=O)N1CCOCC1 | -36.2 | 
O=C(CCN=C1NS(=O)(=O)c2ccccc21)OCC(=O)c1ccc(F)c(F)c1 | 5.94 | 
O=[N+]([O-])c1c(Nc2ccc(Br)cc2)ccc2nonc12 |  | 2.9 µM (active)
CCCCNC(=O)/C(=C\c1ccc([N+](=O)[O-])o1)NC(=O)c1ccccc1 |  | 1.03 µM (active)
CCOc1cc([N+](=O)[O-])cc(/C=C2/NC(=O)N(Cc3ccccc3F)C2=O)c1O |  | 1.63 µM (active)
COc1cc2c(cc1OC)-c1c(OC)c(OC)cc3ccnc(c13)C2=O |  | 0.579 µM (active)
O=C(O)C1CCN(c2ccc([N+](=O)[O-])cc2[N+](=O)[O-])CC1 |  | 1.16 µM (active)
CCS(=O)(=O)Nc1cccc(C2=NN(S(=O)(=O)c3ccc(C)cc3)C(c3ccco3)C2)c1 (stereo unspecified) | 3.24 | 
COc1ccc2oc(=Nc3ccccc3)c(-c3nc4ccccc4[nH]3)cc2c1 |  | 4.1 µM (active)
O=c1c2c(-c3ccccc3)csc2ncn1/N=C/c1ccc(O)c([N+](=O)[O-])c1 |  | 2.9 µM (active)
Cc1oc2cc([N+](=O)[O-])c(O)c([N+](=O)[O-])c2c1C(=O)c1ccc(Cl)cc1 |  | 2.59 µM (active)

SMILES | activity change, negative = killing [%] | Potency
CCOC(=O)c1ccc(NS(C)(=O)=O)cc1 | -33.5 | 
O=C(Nc1ccc2cn[nH]c2c1)c1ccc(S(=O)(=O)N2CCOCC2)cc1 | 11.3 | 
COc1ccc(-n2nc([N+](=O)[O-])c(=NCCc3ccccc3)n2O)cc1 |  | 1.16 µM (active)
O=[N+]([O-])c1c(C(Cl)Cl)nn(-c2ccccc2)c1N1CCOCC1 |  | 1.83 µM (active)
CCn1ncc([N+](=O)[O-])c1C(=O)Nc1nc2cccc(C)c2s1 |  | 4.1 µM (active)
Cc1ccc(-c2ccc(/C=N/N3C(=O)C4C5C=CC(CC5)C4C3=O)o2)c([N+](=O)[O-])c1 (stereo unspecified) | -17.9 | 
O=C(Nc1ccc2[nH]ccc2c1)c1ccccc1 |  | 2.05 µM (active)
CN(C)c1ccc(/C=C/c2ccc3cc(N)ccc3n2)cc1 |  | 0.183 µM (active)
CC(=O)c1c(C)n([O-])c2cc(C)ccc2[n+]1=O |  | 0.818 µM (active)
COc1ccc(NS(=O)(=O)c2ccc(S(=O)(=O)N(C)C)cc2)cc1S(N)(=O)=O | 2.7 | 
CCN(Cc1ccncc1)C(=O)CC1C(=O)NCCN1Cc1ccc(F)c(F)c1 (stereo unspecified) | 2.79 | 
COc1cc(C(=S)N2CCOCC2)ccc1OC(=O)/C=C/c1ccco1 | 7.28 | 
O=C(CNc1cccc([N+](=O)[O-])c1)N/N=C/c1ccc([N+](=O)[O-])o1 |  | 0.516 µM (active)
O=c1[nH]c(=O)c2cc([N+](=O)[O-])cc([N+](=O)[O-])c2[nH]1 |  | 4.1 µM (active)
O=[N+]([O-])c1cccc(S(=O)(=O)c2ccc(NCCOCCO)c([N+](=O)[O-])c2)c1 |  | 1.63 µM (active)
COc1ccccc1-n1cc2c([N+](=O)[O-])cc([N+](=O)[O-])cc2n1 |  | 1.63 µM (active)
COc1ccc(C(=O)Nc2ccc(C)cn2)c(OC)c1 |  | 0.579 µM (active)
COc1ccc(-n2nc([N+](=O)[O-])c(=NCCc3ccc(C)cc3)n2O)cc1 |  | 4.1 µM (active)
NNC(=O)c1cccc(Cn2cc(Br)c([N+](=O)[O-])n2)c1 |  | 1.16 µM (active)
NCCCn1c(C(=O)c2cc(Cl)c(N)c(Cl)c2)c2ccccc2[n+]1[O-] |  | 1.3 µM (active)
CC(=O)c1c(C)n([O-])c2ccccc2[n+]1=O |  | 0.65 µM (active)
Cc1cc(C)cc(N=c2c([N+](=O)[O-])nn(-c3ccc(Cl)cc3)n2O)c1 |  | 1.3 µM (active)
